# aSyn 5UTR act – Activators working through SNCA 5'UTR binding (MLPCN) | activity score, % (tested at 7.5 µM), hits read low | alpha-synuclein 5'UTR reporter, activators screen | hit rate 7.1% among 300,000; in the data active means activity score below about -60%
# A number is an active result; . = inactive. Not all results are given here.
SMILES,aSyn 5UTR act
O=C(N/N=C/c1ccc(Cl)cc1)c1ccc2c(c1)OCO2,-396.3
Cc1ccc(C(=O)NC2=NCCS2)cc1,-118
OC(COc1ccc(Cl)cc1)CSc1ccccn1 (stereo not given),-90
COc1ccc(NC(=O)COc2ccc(/C=N/NC(=O)c3cccnc3)cc2OC)cc1,-105
O=C(Nc1cccc(O)c1)c1ccc(S(=O)(=O)N2CCCCCC2)cc1,-68.3
Cc1cc(C(=O)N/N=C/c2cccc([N+](=O)[O-])c2)c(C)n1-c1ccccc1,-142.2
C=C(C)CSc1nc2ncc(Cl)cc2[nH]1,-74
Cc1ccc(/C(N)=N/OC(=O)Cc2ccccc2)cc1,-130
O=C(/C=C/c1ccc2c(c1)OCO2)Nc1ccc(Cl)cn1,-110
Fc1ccc(CNc2ccccn2)cc1,-77.7
O=C(Nc1ccccn1)c1csc2c1CCCC2,-163
COc1ccc(N2C(=O)c3ccccc3NC23CCCC3)cc1,-90
Cc1cc(COc2ccccc2)oc1C(=O)O,-107.5
Cc1cc(C(=O)Nc2ccc(OCc3ccccc3)cc2)c(C)o1,-134
CCCCc1ccc(NC(=O)CC(C)(C)C)cc1,-159
CCOc1ccc(C2CC(c3ccc(CC)cc3)Nc3nc(N)nn32)cc1 (stereo not given),-65
Cc1cc(C)c2cc(CN(CCO)C(=O)Nc3ccc(Cl)cc3)c(=O)[nH]c2c1,.
CCCCCCOC(=O)c1ccc(OC(=O)c2cccnc2)cc1,-101
COc1ccc(C(=O)/C=C2/C(=O)Nc3ccccc32)cc1,-98.9
Cc1ccc(N=Nc2c(C)[nH]n(C(N)=S)c2=O)cc1,-116
O=C(Nc1cccc(NC(=O)c2ccc([N+](=O)[O-])o2)c1)c1ccco1,-65.7
O=C(Nc1ccccn1)c1sc2cc([N+](=O)[O-])ccc2c1Cl,-161
COc1ccc(-c2nc3cc(NC(=O)Cc4ccc(OC)c(OC)c4)ccc3o2)cc1,-69
CCOC(=O)N1CCN(C(=O)CCNS(=O)(=O)c2ccc3c(c2)c(=O)n(C)c(=O)n3C)CC1,-153
COc1ccc(-n2nc3c(c2NC(=O)COc2ccccc2)CS(=O)(=O)C3)cc1,-75.9
SMILES,aSyn 5UTR act
O=C(CN1C(=O)S/C(=C\C=C\c2ccccc2)C1=O)Nc1cccc(O)c1,-218.4
CCOc1ccc(OCc2ccc(C(=O)O)o2)cc1,-87
COc1ccc(-c2cn3cccc(C)c3n2)cc1F,-149
c1ccn2c(SCc3ccc4c(c3)OCO4)nnc2c1,-93
CNC(=S)Nc1ccc(Nc2ccccc2)cc1,-95
CCOC(=O)c1cnc2c(ccc3ccccc32)c1Cl,-87.4
Cc1ccccc1OCC(=O)O/N=C(\N)c1ccncc1,-103
O=C(NCCc1ccc(Cl)cc1)c1ccc2c(c1)OCO2,-121
COC(=O)c1ccc(N2CCN(c3ccccc3)CC2)c(N)c1,-134
COc1ccc(OC)c(NC(=O)c2cc(-c3cc(C)ccc3O)n[nH]2)c1,-104
COc1ccc(OCC(=O)Nc2ccc(OC)c(S(=O)(=O)N3CCCCC3)c2)cc1,-96
Cc1cc(/C=C2\SC(=S)NC2=O)c(C)n1-c1cccc(O)c1,-111
C=C(C)CSc1nnc(-c2ccc(OC)cc2)n1N,-103
O=C(CSc1nnc(-c2ccccn2)o1)Nc1ccccc1C(F)(F)F,-104
Cc1ccc(NC(=O)CCNC(=O)c2ccc(Cl)cc2)nc1,-80
Cc1ccc(/C=C(\C#N)C(=O)Nc2ccccn2)o1,-164
Cc1cccc2c1-c1sc(C(=O)Nc3nccs3)cc1CO2,-213
Cc1cccc(C(=O)O/N=C(\N)c2ccccn2)c1,.
O=C(/C=C/c1ccccc1)Nc1scc(-c2ccccc2)c1C(=O)O,-84
N/C(=N\OC(=O)COc1cc(Cl)c(Cl)cc1Cl)c1ccncc1,-174
O=C(Nc1ccc(Cl)cc1)Nc1ccccn1,-167
COc1cccc(-n2cc3c(=O)n(C)c(=O)n(C)c3c2)c1,-86
C/C(=N\NC(=O)C(c1ccccc1)c1ccccc1)c1ccccn1,.
CN=c1scc(-c2ccco2)n1/N=C/c1ccc(O)c(O)c1,-242
CCCC(NCC(O)COc1ccc(-c2ccccc2)cc1)c1ccccc1 (stereo not given),.
SMILES,aSyn 5UTR act
Cc1ccc(-c2nn(-c3ccccc3)cc2/C=N/NC(=O)CSc2nnc(C)n2-c2ccccc2)cc1,-124.5
O=C(c1ccccc1)[C@H]1[C@H](c2ccccc2)[C@@]2(N=C(c3ccccc3)OC2=O)C2c3ccccc3C=NN21 (stereo not given in full),-110
O=C(NC(=S)Nc1ccc2c(c1)C(=O)c1ccccc1C2=O)c1ccc(F)cc1,-141
CC1CCCCC12NC(=O)N(CC(=O)NC(=O)Nc1ccc3c(c1)OCCO3)C2=O (stereo not given),-168.5
CCOc1ccc2nc(NC(=O)Nc3cccs3)sc2c1,-103
O=C(c1ccccc1)N1CCN2C(=O)c3ccccc3C12c1ccc(Cl)cc1 (stereo not given),-72
COc1ccc(NC(=O)Cn2nnc(-c3ccccc3NC(=O)c3ccco3)n2)cc1,-117
O=C(CSc1ccc(-c2cccs2)nn1)N1CCCCCC1,-71.5
CCOC(=O)/C=C/c1ccc2oc3ccccc3c(=O)c2c1,-190.9
CCC(=O)c1ccc(OCc2ccc(C(=O)OC)cc2)cc1,-73
O=C(Nc1cc(-c2nc3ncccc3o2)ccc1Cl)c1ccc([N+](=O)[O-])o1,-200
O=C(c1ccc2c3n(nc2c1)-c1ccc(Cl)cc1CO3)N1CCOCC1,-109
CS(=O)(=O)N1CCN(c2ccccc2NC(=O)c2ccc([N+](=O)[O-])o2)CC1,-122.7
Cc1ccc(NC(=O)O/N=C/c2c(C)nn(C(C)(C)C)c2C)cc1Cl,.
Cc1nn(-c2ccccc2)c(N)c1-c1ccccc1,-72.0
Cc1ccc(Nc2nc3ccccc3s2)cc1,-171
CCCS(=O)(=O)c1nc(S(=O)(=O)c2ccc(Cl)cc2)c(N2CCC(O)CC2)s1,-94.6
CC(=O)Nc1cccc(C(=O)OCC(=O)N2CCC(c3ccccc3)=N2)c1,-89
COc1ccc(-c2cc(C(=O)NCC3CCCO3)c3cc(C)ccc3n2)cc1 (stereo not given),-66.6
O=C(Nc1nc(-c2ccc(Cl)cc2)cs1)C1CCCO1 (stereo not given),-90.1
CC1CCc2nc(NCCO)nc(C(F)(F)F)c2C1 (stereo not given),.
O=C(Nc1nccs1)c1cc2c(s1)-c1ccccc1OC2,-218
CN(C)/C=C(\C#N)C(=O)N/N=C/c1ccc(Cl)cc1,-66
CCOC(=O)CNC(=O)c1cc(-c2ccc3c(c2)OCCO3)oc1C,-99
CCOc1ccc2nc(S(N)(=O)=O)sc2c1,-176
SMILES,aSyn 5UTR act
Cc1ccc(/C=N/n2cc(-c3ccccc3)[nH]c2=S)s1,-169
Cn1nnnc1SCC(=O)c1ccc2c(c1)OCCO2,-67
C=CCn1c(SCc2ccc(C#N)cc2)nnc1-c1cccc(OC)c1,.
CCOC(=O)c1ccc(NC(=O)Nc2ccon2)cc1,.
COc1ccc(CCNC(=O)c2cc(COc3c(C)cccc3C)on2)c(OC)c1,-91
COc1ccc(NC(=O)CCCc2ccccc2)cc1OC,-136.1
Cc1ccc2nc(-c3ccc(S(=O)(=O)N4CCCCC4)cc3)cn2c1,-81.0
Cc1ccccc1NC(=O)COc1ccc2c(c1)OC(C)(C)CC2=O,-88
Cc1ccc(NC(=O)c2snc3ccc(Cl)cc23)cc1C,-215.8
N/C(=N\OC(=O)Nc1ccccc1)c1ncc([N+](=O)[O-])s1,-94
O=C1CC(c2ccc3c(c2)OCO3)Sc2nc3ccccc3n21 (stereo not given),-160
CCOC(=O)c1sc(=NC(=O)c2cccc(OC)c2)n(C)c1C,-183
Cc1cc(C)c2ccc(N)nc2c1O,.
C/C(=N\NC(=O)C1CC1)c1ccc(NC(=O)c2ccc(Br)o2)cc1,-109.9
Cc1ccc(-c2csc(-c3c[nH]c4ccccc34)n2)c(C)c1,-92
Cc1ccc(C)c(NC(=O)c2cc(-c3cc(C)c(C)cc3O)n[nH]2)c1,-233
Cc1ccc2c(c1)sc1nc(=O)n(-c3ccccc3)c(=O)n12,-68
O=C(NNc1nc2ccccc2s1)Nc1ccc(F)cc1,-157
COc1ccc2c(c1OC)C(=O)N(c1nccs1)C2,-111
CCOc1ccccc1C1CC(=O)Nc2cc3c(cc21)OCO3 (stereo not given),.
Cc1cc(C)n(-c2ncc(-c3ccccc3)nn2)n1,-69
O=[N+]([O-])c1ccc(N/N=C/c2cn(-c3ccccc3)nc2-c2ccccc2)cc1,-71

# From PubChem BioAssay
